In the library only some 2.9% were active in any assay of this set; here they are far more common.
IP6K1 inhibitor – blocks human inositol hexakisphosphate kinase 1 | Q92551 | IP6K1 kinase, ADP-Glo luminescence, 2 h; stronger effect = lower value | activity change, % (series mostly up to about 58 µM) | actives 0.81% (n = 140,000) | AID 1645851; in the data active = activity change below about -25%
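ADP-Glo luminescence measures ADP made by human IP6K1 during a 2 h RT reaction with ATP/IP6 (mix at 1.3 mM/130 uM); top library doses 57.5 and 19.1 uM final.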
SNCA expr inhib – SNCA gene expression inhibition; HEK-293 SNCA-luciferase knock-in, luminescence, 24 h; Potency, µM (highest dose often 57.2 µM), usual class: inhibitors; actives 0.17% (n = 140,000); note: nearly all actives have a fitted effect of over 45% in size
KDM5B inhibitor – inhibitors of human KDM5B histone demethylase | Potency, µM (highest dose often 57.7 µM), usual class: inhibitors | actives 2.6% (n = 220,000) | Q9UGL1 | AID 1347165 | KDM5B demethylase, FDH-coupled NADH fluorescence (FDH is formaldehyde dehydrogenase); note: nearly all actives have a fitted effect of over 70% in size
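Measured: NADH fluorescence change, 30 min, RT. System: KDM5BΔAP 200 nM final, H3K4me3 peptide, α-KG, Fe(II), ascorbate, NAD⁺ plus FDH, pH 7.5 HEPES. Compounds: titrated, 10 min pre-incubation with enzyme.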
HEK293 viab – cell viability loss counter-screen | AID 1671193 | actives 0.12% (n = 150,000) | HEK-293-SNCA-luc viability, GF-AFC fluorescence, 24 h | Potency, µM (titrated, usually from 57.1 µM), actives largely listed as cytotoxic; note: nearly all actives have a fitted effect of over 30% in size
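Cytotoxicity counterscreen: after 24 h compound treatment of genome-edited SNCA-luciferase HEK-293 cells, live-cell protease substrate GF-AFC read by fluorescence after 30 min; activity scaled between DMSO (0%) and medium-only (-100%), curves Hill-fitted.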
Numbers stand for hits; – = inactive; ? = inconclusive; · = no result shown. Unless noted, calls come from the whole dose curve; as a rule, active = well fitted curve in the direction sought with a large enough effect; inconclusive = small, poorly fitted or top-dose-only effect, or another doubt; inactive = no such curve, though single readings can be large; an effect the other way counts as inactive or inconclusive.

SMILES	IP6K1 inhibitor	SNCA expr inhib	KDM5B inhibitor	HEK293 viab
CN(CC(=O)N1CCc2c(c(-c3nncn3CC3CC3)nn2C)C1)S(=O)(=O)c1cnc[nH]1	–	–	22.4µM	–
O=C(NCCCO)c1ccc2c(c1)C1(CCN(CC3CC3)C1)CN2Cc1ccccc1 (centres undefined)	–	–	35µM	–
COc1ccc(C(=O)Nc2ccc(-c3noc([C@@H]4CCCN4Cc4ccccc4C)n3)cn2)cc1	–	?	31.6µM	–
CCOC(=O)[C@H]1C[C@]2(CCCCN(CCOC(C)=O)C2=O)N(C(=O)C2CC2)[C@H]1c1ccccc1	–	·	·	·
O=C(CN1C(=O)NC(c2ccc(Cl)cc2)C2=C1COC2=O)Nc1ccccc1 (centres undefined)	–	?	–	–
Cc1nnc2n1C(C)CN(C(=O)CCCn1cnc3ccccc3c1=O)C2 (centres undefined)	–	–	–	–
COCc1ccccc1CNC(=O)c1cccs1	·	·	–	·
COCCNC(=O)c1cn2ccnc(-c3ccc(OC)cc3)c2n1	–	–	20µM	–
CC1(COc2ccccc2)COc2ccc(C(=O)NCCc3ccccn3)cc2N1 (centres undefined)	–	–	32µM	–
O=C(NCc1ccnc2[nH]ccc12)c1ccccc1	–	–	–	–
COc1ncccc1-c1cc2c(nc1-c1ccccc1)nc(C(=O)NCCN(C)C)n2C	–	–	16µM	?
O=C1COc2ccc(-c3ccc4c(c3)OCO4)nc2CN1Cc1ccc(C(F)(F)F)cc1	–	–	32µM	–
Cc1ccc(C(C)NC(=O)CCCOc2ccccc2C)o1 (centres undefined)	·	·	–	·
CCOc1ccccc1C(=O)N1CCc2cn(C)c3cccc(c23)C1	–	–	?	–
COc1ccc(-c2cc(C(=O)N3CCOCC3)c3c(C4CCCN4)nn(C)c3n2)cc1 (centres undefined)	–	–	?	–
O=C(CCC1CCCN(S(=O)(=O)c2ccc(F)cc2)C1)NCCCN1CCOCC1 (centres undefined)	–	–	·	–
Cc1nn(-c2ccccc2[N+](=O)[O-])c(C)c1[C@@H]1C=C[C@@H](NCc2ccc(C(C)C)cc2)C1	–	–	?	20µM
CCN1CC(C(=O)N2CCN(Cc3cc(OC)ccc3OC)CC2)CC1=O (centres undefined)	–	–	–	–
COc1ccc(-c2ccc3nnc(CNC(=O)c4ccco4)n3n2)cc1	–	–	32µM	–
COc1cncc(Nc2ncc(-c3cccc(N(C)C)c3)c3c2OCC3)c1	–	?	31.6µM	–
CC1(COCC2CC2)COc2ccc(C(=O)NCc3cccc(F)c3)cc2N1 (centres undefined)	–	–	40µM	–
COc1ccccc1N=C1NN=C(c2cc(C)n(CC3CCCO3)c2C)CS1 (centres undefined)	·	·	–	·
CC(C)C[C@@H]1N[C@H](C(=O)N2CCCC2)Cc2c[nH]c3cccc1c23	–	–	?	–
O=C(Cn1ccn2nc(-c3ccc(F)cc3)c(CO)c2c1=O)NCc1ccccc1Br	–	–	22µM	–
Cc1nn(C)c(C)c1C(=O)N[C@@H]1CN(c2ncccn2)C[C@H]1CO	–	–	20µM	–
SMILES	IP6K1 inhibitor	SNCA expr inhib	KDM5B inhibitor	HEK293 viab
COc1cccc(NC(=O)C2(C)CN(C)Cc3ccc(NCc4ccccc4)nc32)c1 (centres undefined)	–	–	?	–
c1ccc2oc(CN3Cc4[nH]cnc4C[C@H]3c3nc(-c4ccc5c(c4)OCO5)no3)cc2c1	–	?	35.5µM	–
O=C(NCc1ccc(Cl)nc1)c1cnn2c1CN(C(=O)c1ccccc1)CC2	–	–	–	–
CNC(=O)c1cc(Br)cn2ccnc12	–	–	35µM	–
Cc1nc2cc(F)ccc2cc1C(=O)NCc1ccc(C(=O)N2CCCC2)cc1	·	·	–	·
COc1ccc(NC(=O)C2(C)CN(C)Cc3ccc(NCc4ccccc4)nc32)cc1 (centres undefined)	–	–	32µM	–
CC(C)c1ccc(S(=O)(=O)c2cnc(SCC(=O)Nc3ccc4c(c3)OCCO4)[nH]c2=O)cc1	–	–	–	–
Nc1nnc(SCC(=O)Nc2ccccc2)s1	–	–	?	–
CCCn1cc(-c2ccncc2)cc1C(=O)NCc1ccccc1	–	–	–	–

Screening results: PubChem, National Center for Advancing Translational Sciences (NCATS)
